This is a sample that favours compounds with a hit; in the whole collection about 1.3% have one here.
PKM2 activator = activators of human pyruvate kinase M2; P14618; purified PKM2, Kinase-Glo ATP luminescence, activation; response scale: 0% is enzyme alone, no compound; Potency, µM (titrated, usually from 57.5 µM), inactives show top-dose activation, usual class: activators; actives 0.34% (n = 260,000); AID 1631; further: potency means the concentration at half of the fitted maximal effect; on the % scale 0 is the no-effect control and ±100 the full control effect; nearly all actives have a fitted effect of over 55% in size
Target sequence (P14618 whole entry, looked up): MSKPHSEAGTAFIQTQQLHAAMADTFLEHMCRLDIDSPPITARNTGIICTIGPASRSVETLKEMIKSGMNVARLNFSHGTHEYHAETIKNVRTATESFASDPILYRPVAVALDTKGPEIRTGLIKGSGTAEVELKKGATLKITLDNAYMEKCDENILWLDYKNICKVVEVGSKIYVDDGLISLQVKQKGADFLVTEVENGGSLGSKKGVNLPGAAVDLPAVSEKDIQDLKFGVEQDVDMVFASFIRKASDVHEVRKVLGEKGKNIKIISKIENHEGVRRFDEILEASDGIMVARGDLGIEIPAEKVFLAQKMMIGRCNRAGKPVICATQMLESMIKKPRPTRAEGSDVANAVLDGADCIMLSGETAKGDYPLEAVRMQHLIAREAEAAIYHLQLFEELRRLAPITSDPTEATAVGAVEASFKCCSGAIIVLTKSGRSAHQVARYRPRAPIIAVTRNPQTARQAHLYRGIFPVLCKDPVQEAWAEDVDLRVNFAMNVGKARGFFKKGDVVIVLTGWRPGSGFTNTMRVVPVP
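ATP formation by purified human PK-M2, quantified via coupled luciferase luminescence after 1 h at room temperature with 0.1 mM ADP and 0.5 mM PEP final.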
TRPML1 blocker = human mucolipin-1 channel inhibition. Q9GZU1. TRPML1-inducible cells, Ca2+ dye fluorescence, FDSS; stronger effect = lower value; inhibition of EC80 agonist-evoked calcium signal. activity change, negative = inhibition, % (no concentration beside the values). actives 0.02% (n = 390,000). AID 624415; in the data active means activity change below about -50%; inconclusive means between about -30% and that limit;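 further: stimulus is agonist 54-4 at its EC80 concentration; on the % scale 0 is the no-effect control and ±100 the full control effect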
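Calcium fluorescence in TRPML1-DL cells induced overnight with Tet: a 110 s read after compound pin addition, then a 110 s antagonist read after challenge with 54-4 at 4 uM final (EC80).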
TRPML1 agonist = agonists of human TRPML1 channel | activation, % (concentration not given with the values) | actives 0.12% (n = 410,000) | TRPML1-expressing cells, Ca2+ dye fluorescence, FDSS | Q9GZU1; in the data active means activation above about 50%; inconclusive means mostly about 30% to 49%; further: 0% is about no effect
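Cells: TRPML1-DL, 1X Tet inducer, ~16 h at 37 degrees C/5% CO2. Dye: ABD Ca8 no-wash + quencher, 45-90 min RT. Read: 10 s baseline, compound add, 110 s agonist phase; 54-4 EC80 (4uM final), 110 s antagonist phase.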
BRCA1 expr up = BRCA1 expression activation; Potency, µM (top dose mostly 46.1 µM), for inactives: at the top dose activation, hits mostly activators; actives 1.1% (n = 380,000); MCF7-BRCA1-FFLuc reporter, luminescence, 48 h; response scale: scaled: vehicle 0%, 10 µM genistein 100%; further: potency means the concentration at half of the fitted maximal effect; nearly all actives have a fitted effect of over 80% in size
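Luminescence from a BRCA1-driven firefly luciferase in MCF7 cells was the read-out, taken 15 min after substrate addition following 48 h compound exposure at 37 °C. Data were normalized to a 10 microM genistein control and DMSO vehicle.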
TSG101-PTAP inh = blocks PTAP/TSG101 interaction to inhibit HIV-1 budding; Fluorescence polarization, FITC-PTAP peptide / Tsg101 binding; 340,000 tested, under 10 active; Potency, µM (highest dose often 115 µM), without a hit: top-dose activity change, negative = inhibition, actives largely listed as inhibitors; Q99816; active means well fitted inhibition curve with a large enough effect in the main read-out, with a control signal flat, not every such curve was filed as active; inconclusive means small, poorly fitted or top-dose-only effect, or effect the other way, or a change in a side signal; inactive means no such curve, though single readings can be large or run the other way; further: potency means the concentration at half of the fitted maximal effect; % of control where 0% means no effect
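Fluorescence anisotropy tracks displacement of a FITC-tagged PTAP peptide (50 nM) from the Tsg101 binding domain (10 uM), following a 20 min room-temperature incubation at pH 7.5.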
IL-2 act = IL-2 activation; IL-2 activation reporter assay, cell-based qHTS; stimulated with anti-CD3/CD4/CD28 beads; in transgenic mouse T cells; activation, % (series mostly up to about 46 µM); actives 0.065% (n = 360,000); AID 652025; in the data active means activation above about 50%; inconclusive means mostly about 30% to 49%; further: 0% is about no effect
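Screening format: compound pinned onto unstimulated transgenic mouse T cells, 60 min incubation, then anti-CD3/anti-CD4/anti-CD28 bead stimulation for 18 hours at 37 degrees C, followed by EGFP and DsRed detection.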
* hit, by the source's call; ? = inconclusive; · = no result given; [ ] = another dose, or the depositor's remark. Unless noted, the call rests on the fitted dose curve; in most records, active means well fitted activation curve with a large enough effect; inconclusive means small, poorly fitted or top-dose-only effect; inactive means no such curve, though single readings can be large or run the other way.

SMILES | PKM2 activator | TRPML1 blocker | TRPML1 agonist | BRCA1 expr up | TSG101-PTAP inh | IL-2 act
CN(C(=O)c1ccccc1Cl)C1CCCCC1 | 10% | -6 | -1 | 13% | -5% | -3
COc1cccc(OCCSc2nc(N)cc(N)n2)c1 | 7% | -5 | -1 | 75% | -5% | 1
O=C(NOCc1ccccc1)c1ccccc1 | · | -1 | 0 | 1.3µM* | -3% | -4
O=C(CN1C(=O)C2C3C=CC(C3)C2C1=O)Nc1ccc2c(c1)OCCO2 (stereo not given) | 0% | -11 | 0 | 13µM* | -3% | -1
CC(C)(C)c1ccc(NC(=O)C2=CC=CN3CCS(=O)(=O)N=C23)cc1 | · | -4 | 0 | 10µM* | -1% | 0
Clc1ccc(-c2cc(CSc3ccccc3)on2)cc1 | -8% | 11 | 1 | 3.5µM* | -1% | -2
CCOC(=O)C1=C(O)/C(=C/c2cn(CC(=O)N3CCCC3)c3ccccc23)SC1=Nc1ccccc1 | -4% | -6 | 0 | -15% | 11% | 219*
O=C(NC1CCCC1)C1CCCN1C(=O)Nc1ccccc1 (stereo not given) | -2% | 7 | 0 | 3% | -3% | 1
Cc1ccc(N2C(=O)C(F)(F)C2c2ccccc2)cc1 (stereo not given) | -3% | -20 | 63* | -3% | -5% | 2
CCc1ccc(-c2[nH]c3c(c2-c2c(-n4cccc4)n(C)c(=O)n(C)c2=O)c(=O)n(C)c(=O)n3C)cc1 | · | -5 | 0 | -12% | · | ·
C/C(=N\NC(=O)c1ccco1)c1ccc(-c2ccccc2)cc1 | -4% | -3 | -1 | 8.9µM* | -2% | 1
COc1cc(/C=C(\C#N)C(=O)NCC2CCCO2)ccc1OCCC(C)C (stereo not given) | 2% | -19 | 52* | -8% | -4% | -1
CC(=O)c1ccc(NC(=O)C2CCN(S(=O)(=O)c3cccs3)CC2)cc1 | -1% | -10 | -1 | 8.9µM* | -2% | 0
CCCc1cc(C(=O)N/N=C/c2cccn2C)cs1 | -2% | 51 | 1 | 7.9µM* | 1% | -1
O=C(CSc1nnc(-c2ccc(Br)cc2)n1-c1ccccc1)c1ccccc1 | · | -15 | 3 | · | · | ·
CCC1CCCCN1C(=O)CSc1nnc(-c2ccc(Cl)cc2)o1 (stereo not given) | 5% | 16 | 0 | 0% | 0% | -3
O=C(CBr)c1ccc(Oc2ccc(C(=O)C[n+]3cccc(Br)c3)cc2)cc1 | · | · | 0 | -14% | · | ·
COc1cccc(-c2cc(C(=O)N3CCCCC3C)no2)c1 (stereo not given) | -1% | -12 | 1 | 2.8µM* | -1% | 2
Cc1oc2ncnc(N3CCOCC3)c2c1C(=O)N(Cc1ccccc1)C(C)C | · | 32 | 1 | · | · | ·
Cc1ccc(C(C)C)c2oc(=O)cc(-c3ccc(-c4ccc(C(F)(F)F)cc4)cc3)c12 | · | 1 | 3 | 0% | -2% | 0
S=C(NCCc1ccccc1)NC1CCC(NC(=S)NCCc2ccccc2)CC1 (stereo not given) | 8% | -6 | 0 | 1% | -9% | 1
CCCCOc1ccc(C(=S)N2CCC(C(N)=O)CC2)cc1 | -2% | 13 | 0 | 4µM* | -1% | 0
COc1ccc2sc(NC(=O)CC(C)C)nc2c1 | -2% | 7 | 0 | 5.6µM* | -7% | -2
Cc1c(N)ccc(-n2nc3ccccc3n2)c1C | · | 14 | 1 | 11µM* | -6% | -2
CN(C)c1ccc(Nc2ccc([N+](=O)[O-])cn2)cc1 | 2% | -6 | 0 | 3.2µM* | -4% | -5
SMILES | PKM2 activator | TRPML1 blocker | TRPML1 agonist | BRCA1 expr up | TSG101-PTAP inh | IL-2 act
Cc1ccc(/C=N/NC(=O)c2cc(C)oc2C)cc1 | -32% | 15 | 0 | 73% | -2% | 3
COc1ccc(NC(=O)CSc2n[nH]c(C(C)C)n2)c([N+](=O)[O-])c1 | 20% | -18 | 0 | -2% | 2% | -4
Cc1c(Cl)cccc1NC(=O)Nc1nnc(N(C)Cc2ccccc2)s1 | · | -15 | 58* | · | · | ·
Cc1ccccc1OCc1nc2c3cnn(-c4ccccc4Br)c3ncn2n1 | · | 21 | 1 | · | · | ·
O=S(=O)(Nc1ccc(-c2nc3cccnc3s2)cc1)c1ccccc1F | -2% | -25 | 1 | 10µM* | -4% | -2
CCc1ccc(CN(Cc2ccco2)C(=O)c2cc(-c3ccc(C)c(F)c3)on2)cc1 | · | 7 | 3 | · | · | ·
CC(=O)Nc1ccc(/C=C/c2ccncc2)cc1 | · | · | -1 | 73% | · | ·
O=C1/C(=C/Nc2ccc3c(c2)OCO3)CCc2ccccc21 | -71% | -24 | 4 | ? | 0% | -2
Cc1c(CCNC(=O)c2ccc(Br)o2)sc2nc(-c3ccc(Cl)cc3)nn12 | · | -12 | 2 | · | · | ·
COc1cccc(-n2c(=O)c3c(C)c(C)sc3n(CC(=O)NCc3ccccc3)c2=O)c1 | · | -5 | 2 | · | · | ·
CC(=O)CSc1nc2ccccc2s1 | -2% | 6 | 2 | 13µM* | -7% | -2
CONC(=O)C1CCN(C(=O)OCc2ccccc2)CC1 | -2% | -4 | 1 | 14µM* | 0% | 0
CN(C)/C=C1\C=Cc2ccccc21 | · | · | 0 | -35% | · | ·
CCN(/C=N/c1sc2c(c1C#N)CCCCC2)CC | 2% | -6 | 2 | 6.3µM* | -2% | 0
O=C(Nc1cccc(C(F)(F)F)c1)Nc1nnc(N2CCCCCC2)s1 | · | -7 | -1 | · | · | ·
Cc1cc2n(n1)C(c1ccccc1Cl)Nc1ccccc1-2 (stereo not given) | 18µM* | 5 | 1 | 0% | -3% | -3
COc1ccc(OCCCSc2ncccn2)cc1 | -3% | -15 | 1 | 13µM* | -3% | 0
O=C(/C=C/c1ccc(N2CCC(c3ccccc3)=N2)cc1)c1ccccc1 | -1% | -3 | 87* | 38% | ? | 21
CC1=C(C(=O)Nc2ccccc2C)C(c2cccnc2)n2nc(SCc3ccccc3F)nc2N1 (stereo not given) | · | 1 | 0 | -1% | · | ·
CCCn1c(NCc2cccc(OC)c2OC)nc2ccccc21 | 3% | -15 | 0 | 45% | -3% | 0
O=C(NCc1ccccc1)C(=O)Nc1nccs1 | -2% | -16 | 0 | -22% | -2% | 4
COc1cc(C(=O)Nc2ccccc2-c2nc(-c3ccccc3)no2)cc(OC)c1OC | · | 28 | 1 | 2% | · | ·
O=C(Nc1ccc([N+](=O)[O-])cc1)C(Cc1ccccc1)N1C(=O)c2cccc3cccc(c23)C1=O (stereo not given) | -8% | -11 | 0 | ? | 30% | 160*

Screens: PubChem, National Center for Advancing Translational Sciences (NCATS)
